Source: ChEMBL document CHEMBL3988442, “University of Dundee, Small-Polar-MMV Screening Library” (2021)
For some assays here: Measured potencies and affinities stand elsewhere.

What was measured:
Design in all cases: scale not given: direction of the effect not stated beside the values
[1] = target: Protein translocase subunit SecA (Escherichia coli (strain K12)) (UniProt P10408); assay: Assay to Identify E. coli SecA ATPase Inhibitors; type: functional; details: 30 µM
[2] = target: T1, Ubiquitin-activating enzyme e1, putative (Leishmania donovani (strain BPK282A1)) (UniProt E9BSI1); assay: Leishmania donovani Ubiquitin Activating Enzyme (LdE1); type: functional; details: 30 µM
T1 sequence (whole entry): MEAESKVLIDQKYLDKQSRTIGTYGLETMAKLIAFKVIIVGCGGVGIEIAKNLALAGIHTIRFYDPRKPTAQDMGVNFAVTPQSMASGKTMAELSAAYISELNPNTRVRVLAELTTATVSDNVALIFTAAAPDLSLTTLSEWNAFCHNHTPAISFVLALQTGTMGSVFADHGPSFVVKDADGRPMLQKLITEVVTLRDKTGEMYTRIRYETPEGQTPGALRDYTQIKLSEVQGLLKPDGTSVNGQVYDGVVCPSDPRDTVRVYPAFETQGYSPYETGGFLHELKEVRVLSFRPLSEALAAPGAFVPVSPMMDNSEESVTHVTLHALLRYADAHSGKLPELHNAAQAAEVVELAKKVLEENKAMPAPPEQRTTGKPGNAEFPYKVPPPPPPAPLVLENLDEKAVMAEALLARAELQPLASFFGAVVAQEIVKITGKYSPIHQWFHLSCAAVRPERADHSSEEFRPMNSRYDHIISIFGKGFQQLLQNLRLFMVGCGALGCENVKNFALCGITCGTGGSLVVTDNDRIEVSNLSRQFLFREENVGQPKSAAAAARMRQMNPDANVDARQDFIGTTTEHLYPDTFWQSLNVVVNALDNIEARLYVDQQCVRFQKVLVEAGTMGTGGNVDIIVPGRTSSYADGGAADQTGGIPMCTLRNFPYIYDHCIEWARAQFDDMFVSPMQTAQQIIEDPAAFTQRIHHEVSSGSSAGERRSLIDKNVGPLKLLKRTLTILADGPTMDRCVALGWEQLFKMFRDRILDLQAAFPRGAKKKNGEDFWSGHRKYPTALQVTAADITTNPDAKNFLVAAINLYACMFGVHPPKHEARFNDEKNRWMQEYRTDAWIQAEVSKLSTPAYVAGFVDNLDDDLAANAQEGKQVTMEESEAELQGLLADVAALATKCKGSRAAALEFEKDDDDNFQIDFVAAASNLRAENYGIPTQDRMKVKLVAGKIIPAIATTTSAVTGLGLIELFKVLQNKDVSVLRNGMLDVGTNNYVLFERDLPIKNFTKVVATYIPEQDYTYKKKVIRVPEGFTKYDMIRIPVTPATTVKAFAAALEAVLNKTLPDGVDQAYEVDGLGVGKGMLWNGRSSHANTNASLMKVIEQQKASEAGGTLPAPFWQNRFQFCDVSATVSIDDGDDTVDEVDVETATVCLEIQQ

[3] = target: AMP-activated protein kinase, AMPK (Homo sapiens) (UniProt P54646+O43741+P54619+Q9UGJ0+Q9Y478+Q13131+Q9UGI9); assay: AMP-dependent Kinase enzyme assay. An in vitro enzyme assay that detects ADP turnover that is directly proportional to AMPK activity. This uses naive AMPK that is activated during the assay with MK-8722; type: functional; details: 30 µM
[4] = target: Sialic acid-binding Ig-like lectin 9 (Homo sapiens) (UniProt Q9Y336); assay: Hs-Siglec9 ALPHAscreen SOP 20170721; details: 10 µM
Sialic acid-binding Ig-like lectin 9 (Homo sapiens), sequence (Q9Y336 whole entry): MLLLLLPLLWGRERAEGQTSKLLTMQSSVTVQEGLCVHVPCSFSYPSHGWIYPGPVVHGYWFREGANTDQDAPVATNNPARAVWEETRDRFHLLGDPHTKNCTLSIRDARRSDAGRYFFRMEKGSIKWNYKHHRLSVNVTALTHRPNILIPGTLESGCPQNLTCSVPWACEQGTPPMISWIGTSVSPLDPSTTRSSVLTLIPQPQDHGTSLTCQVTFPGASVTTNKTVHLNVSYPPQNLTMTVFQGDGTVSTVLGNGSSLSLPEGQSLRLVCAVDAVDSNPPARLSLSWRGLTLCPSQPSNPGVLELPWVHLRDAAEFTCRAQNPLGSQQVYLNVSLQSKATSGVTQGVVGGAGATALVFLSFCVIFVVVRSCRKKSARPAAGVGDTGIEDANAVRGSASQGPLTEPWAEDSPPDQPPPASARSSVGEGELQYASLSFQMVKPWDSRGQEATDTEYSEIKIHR

[5] = test system: Trypanosoma cruzi; assay: Trypanosoma cruzi phosphomannomutase and mannose-1-phosphate guanylyltransferase assay; type: functional; details: 10 µM
[6] = target: T2, Arginase-2, mitochondrial (Homo sapiens) (UniProt P78540); assay: in vitro enzyme assay to detect the production of urea directly proportional to the activity of Arginase II; type: functional; details: 33.3 µM; also: in the data most compounds retested in dose-response had high values
T2 sequence (whole entry): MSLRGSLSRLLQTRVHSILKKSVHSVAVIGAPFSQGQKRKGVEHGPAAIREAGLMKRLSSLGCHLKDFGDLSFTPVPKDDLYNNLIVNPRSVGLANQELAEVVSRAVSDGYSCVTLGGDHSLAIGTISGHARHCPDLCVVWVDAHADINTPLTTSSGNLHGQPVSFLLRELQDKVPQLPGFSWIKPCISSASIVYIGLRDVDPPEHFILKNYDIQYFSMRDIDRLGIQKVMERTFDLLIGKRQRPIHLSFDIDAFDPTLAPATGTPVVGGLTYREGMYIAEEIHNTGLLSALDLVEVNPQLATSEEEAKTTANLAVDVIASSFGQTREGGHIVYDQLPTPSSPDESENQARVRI

[7] = target: T3, Proteasome subunit beta (Trypanosoma cruzi) (UniProt O96673); assay: Trypanosoma cruzi proteasome chymotrypsin-like activity (TcProtChymo) assay.; also: in the data most compounds retested in dose-response had high values; type: functional; details: 9.37 µM
T3 sequence (whole entry): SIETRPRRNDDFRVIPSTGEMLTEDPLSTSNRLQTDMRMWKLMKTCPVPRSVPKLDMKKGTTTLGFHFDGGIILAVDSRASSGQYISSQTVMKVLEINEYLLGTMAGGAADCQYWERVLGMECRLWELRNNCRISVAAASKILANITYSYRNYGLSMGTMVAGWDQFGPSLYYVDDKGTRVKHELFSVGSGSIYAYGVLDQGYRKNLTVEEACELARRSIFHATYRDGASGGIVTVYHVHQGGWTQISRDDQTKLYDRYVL

[8] = organism: Homo sapiens; assay: To identify inhibition of the IFN signalling (Jak-Stat) pathway via expression of an eGFP reporter gene under the control of an IFN-stimulated response element (ISRE) containing MxA promoter.; type: functional; details: 30 µM
[9] = target: T4, Tyrosyl-tRNA synthetase, putative (Trypanosoma cruzi (strain CL Brener)) (UniProt Q4DSP6); assay: Trypanosoma cruzi tyrosyl tRNA synthetase (TcYRS) _High Tyrosine SOP; type: functional; details: 30 µM; also: in the data most compounds retested in dose-response had high values
T4 sequence (whole entry): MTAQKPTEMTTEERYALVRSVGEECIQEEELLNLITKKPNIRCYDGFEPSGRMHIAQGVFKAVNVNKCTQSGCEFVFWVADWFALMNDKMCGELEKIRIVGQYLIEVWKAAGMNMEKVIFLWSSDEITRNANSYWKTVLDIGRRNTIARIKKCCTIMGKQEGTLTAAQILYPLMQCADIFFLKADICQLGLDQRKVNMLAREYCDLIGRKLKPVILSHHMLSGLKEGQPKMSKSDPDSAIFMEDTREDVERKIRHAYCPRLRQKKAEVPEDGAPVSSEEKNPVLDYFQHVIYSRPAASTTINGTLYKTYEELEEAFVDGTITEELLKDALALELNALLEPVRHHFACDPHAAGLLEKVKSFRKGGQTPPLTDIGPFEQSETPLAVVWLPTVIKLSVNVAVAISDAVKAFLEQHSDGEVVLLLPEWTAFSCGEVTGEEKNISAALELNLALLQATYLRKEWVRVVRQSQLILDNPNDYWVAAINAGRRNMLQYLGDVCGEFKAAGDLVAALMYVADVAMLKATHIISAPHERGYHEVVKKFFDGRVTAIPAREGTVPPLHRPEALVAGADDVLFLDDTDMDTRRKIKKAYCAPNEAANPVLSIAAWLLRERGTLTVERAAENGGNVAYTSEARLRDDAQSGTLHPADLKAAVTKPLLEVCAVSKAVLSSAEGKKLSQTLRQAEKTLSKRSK

[10] = target: T4, Tyrosyl-tRNA synthetase, putative (Trypanosoma cruzi (strain CL Brener)); assay: Trypanosoma cruzi tyrosyl tRNA synthetase (TcYRS) SOP; type: functional; details: 30 µM
[11] = target: Chromo domain-containing protein 1 (Saccharomyces cerevisiae (strain ATCC 204508 / S288c) (Baker's yeast)) (UniProt P32657); assay: ScCHD-1 Enzyme Inhibition Assay; type: functional; details: 30 µM; also: in the data most compounds retested in dose-response had high values
Chromo domain-containing protein 1 (Saccharomyces cerevisiae (strain ATCC 204508 / S288c) (Baker's yeast)), sequence (P32657 whole entry, the tested form may be a part): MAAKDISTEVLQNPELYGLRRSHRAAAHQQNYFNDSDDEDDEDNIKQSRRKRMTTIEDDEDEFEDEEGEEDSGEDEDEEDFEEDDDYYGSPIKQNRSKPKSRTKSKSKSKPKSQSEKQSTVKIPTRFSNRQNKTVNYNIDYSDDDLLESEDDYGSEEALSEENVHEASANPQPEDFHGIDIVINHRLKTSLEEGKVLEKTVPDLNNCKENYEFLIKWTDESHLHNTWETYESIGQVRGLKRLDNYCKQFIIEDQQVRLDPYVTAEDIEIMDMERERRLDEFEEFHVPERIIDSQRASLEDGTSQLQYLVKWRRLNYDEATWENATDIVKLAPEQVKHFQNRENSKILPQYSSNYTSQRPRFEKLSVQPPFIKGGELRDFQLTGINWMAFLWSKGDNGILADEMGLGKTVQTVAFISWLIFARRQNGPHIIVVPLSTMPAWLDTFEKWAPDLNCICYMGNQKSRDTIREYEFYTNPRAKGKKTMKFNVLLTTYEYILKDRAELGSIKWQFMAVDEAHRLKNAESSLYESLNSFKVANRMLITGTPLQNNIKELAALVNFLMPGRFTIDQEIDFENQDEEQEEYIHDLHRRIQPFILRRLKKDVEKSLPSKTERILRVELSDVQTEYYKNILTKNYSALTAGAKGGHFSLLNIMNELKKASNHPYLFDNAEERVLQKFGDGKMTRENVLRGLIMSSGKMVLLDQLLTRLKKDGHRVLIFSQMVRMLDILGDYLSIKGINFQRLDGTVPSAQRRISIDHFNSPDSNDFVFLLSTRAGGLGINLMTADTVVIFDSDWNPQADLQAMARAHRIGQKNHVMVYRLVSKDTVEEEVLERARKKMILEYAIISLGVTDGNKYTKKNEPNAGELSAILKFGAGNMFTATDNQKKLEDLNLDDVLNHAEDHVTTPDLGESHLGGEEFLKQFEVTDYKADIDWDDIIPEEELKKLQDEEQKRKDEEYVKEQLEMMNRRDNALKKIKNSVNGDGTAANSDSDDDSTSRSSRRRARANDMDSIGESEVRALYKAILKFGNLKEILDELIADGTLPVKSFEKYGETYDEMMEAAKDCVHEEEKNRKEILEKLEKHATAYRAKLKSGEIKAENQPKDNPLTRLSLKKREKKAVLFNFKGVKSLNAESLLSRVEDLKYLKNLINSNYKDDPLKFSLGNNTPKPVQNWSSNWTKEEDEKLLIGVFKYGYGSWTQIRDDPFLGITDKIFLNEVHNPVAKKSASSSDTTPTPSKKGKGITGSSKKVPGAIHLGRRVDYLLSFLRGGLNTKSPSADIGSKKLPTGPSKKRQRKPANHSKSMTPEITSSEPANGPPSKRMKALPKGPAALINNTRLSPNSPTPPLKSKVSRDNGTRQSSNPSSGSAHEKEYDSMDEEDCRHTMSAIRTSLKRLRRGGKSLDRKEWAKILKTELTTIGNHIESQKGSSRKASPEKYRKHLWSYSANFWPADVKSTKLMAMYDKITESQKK

Protein translocase subunit SecA (Escherichia coli (strain K12)), sequence (P10408 whole entry): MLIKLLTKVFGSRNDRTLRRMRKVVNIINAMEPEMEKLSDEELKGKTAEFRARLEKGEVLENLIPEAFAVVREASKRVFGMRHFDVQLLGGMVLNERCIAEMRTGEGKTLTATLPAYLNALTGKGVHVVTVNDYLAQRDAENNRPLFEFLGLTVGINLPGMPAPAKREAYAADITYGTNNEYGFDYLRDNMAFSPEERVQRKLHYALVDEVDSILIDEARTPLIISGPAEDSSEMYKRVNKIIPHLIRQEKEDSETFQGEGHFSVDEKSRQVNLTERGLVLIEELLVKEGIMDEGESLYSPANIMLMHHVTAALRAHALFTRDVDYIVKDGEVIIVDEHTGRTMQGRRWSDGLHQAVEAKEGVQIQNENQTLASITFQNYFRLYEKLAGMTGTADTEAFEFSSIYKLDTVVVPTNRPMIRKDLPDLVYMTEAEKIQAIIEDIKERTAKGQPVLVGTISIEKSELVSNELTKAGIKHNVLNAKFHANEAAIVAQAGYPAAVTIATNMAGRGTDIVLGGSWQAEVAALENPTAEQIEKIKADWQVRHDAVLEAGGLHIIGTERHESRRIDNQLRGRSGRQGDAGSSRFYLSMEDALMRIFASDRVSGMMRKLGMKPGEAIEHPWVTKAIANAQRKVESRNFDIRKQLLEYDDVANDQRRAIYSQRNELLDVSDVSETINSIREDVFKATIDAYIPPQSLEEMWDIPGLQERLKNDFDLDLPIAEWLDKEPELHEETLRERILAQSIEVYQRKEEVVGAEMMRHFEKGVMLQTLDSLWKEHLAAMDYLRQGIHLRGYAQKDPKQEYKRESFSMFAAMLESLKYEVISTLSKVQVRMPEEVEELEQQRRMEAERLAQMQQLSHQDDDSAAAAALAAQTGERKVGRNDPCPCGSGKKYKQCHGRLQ

| SMILES | Percent Effect [1] | Percent Effect [2] | Percent Effect [3] | Percent Effect [4] | Percent Effect [5] | Percent Effect [6] | Percent Effect [7] | Percent Effect [8] | Percent Effect [9] | Percent Effect [10] | Percent Effect [11] |
| --- | --- | --- | --- | --- | --- | --- | --- | --- | --- | --- | --- |
| Cn1nc(C(=O)N2CCCCC2c2nc3cc(F)ccc3[nH]2)ccc1=O (configuration not stated) | -6.48% | 15.3% | -16.2% | 39.4% | 10.6% | 3.97% | 9.82% | -6.87% | 2.1% | 17.9% | -10.9% |
| Cc1nc(CN2C(=O)CC[C@@H]3[C@H]2CCN3C(=O)NC2CC2)cs1 | 1.26% | 16.2% | -5.26% | -11.1% | -3.23% | 0.955% | 10.2% | 16.1% | 1.08% | 12.8% | -6.62% |
| CCNC(=O)c1cnc(Cc2ccc(F)cc2)s1 | -3.2% | -2.67% | 3.74% | 1.03% | -1.27% | 4.17% | 8.72% | 14.1% | 3.83% | 8.64% | -2.95% |
| CCNc1cc2c(nn1)CCN(C(=O)Cc1noc3ccccc13)C2 | -6.38% | 13.2% | -1.77% | 6.44% | 5.51% | 0% | -3.47% | 5.21% | 4.43% | 16.1% | -4.69% |
| CC(Cc1ccco1)NC(=O)Nc1ccc(S(C)(=O)=O)nc1 (configuration not stated) | -4.47% | 18.4% | -6.45% | -1.24% | 4.13% | -0.383% | 9.52% | 21.8% | 9.31% | 19.5% | -12.4% |
| Cc1cc(CN2CCN(CCOc3cccc(C#N)c3)CC2)no1 | -2.32% | 15.8% | -0.384% | -11.5% | -1.4% | 1.44% | 10.6% | 3.18% | 5.42% | 23.5% | -5.93% |
| COc1cc(NC(=O)Cn2ccc3sc(C)cc3c2=O)cc(OC)c1 | 0.749% | 0% | 8.38% | 5.78% | -5.42% | 17.4% | 7.49% | 2.45% | 1.06% | 11.5% | -0.379% |
| Cc1ncc(CNC(=O)c2nn(C)c3c2CS(=O)(=O)CC3)s1 | -3.9% | 9.33% | 3.53% | 5.84% | 3.73% | -6.16% | 13.3% | 4.95% | 9.52% | 12.8% | -9.87% |
| c1cnn(CC2CCCN2c2ncnc3ccsc23)c1 (configuration not stated) | -0.167% | 13.5% | 3.45% | -4.74% | -8.08% | 6.84% | 8.8% | 53.8% | 7.92% | 18.3% | -4.66% |
| COc1ccc(C)cc1CN1CCCC1Cn1nc(C)nc1C (configuration not stated) | -5.51% | -3.8% | -7.49% | 4.01% | 2.97% | -0.645% | 16.6% | 46.5% | 8.33% | 12.7% | -26.7% |
| Cc1ccc(C(=O)N2C[C@@H]3OCCN(CCN4CCCC4)[C@@H]3C2)cn1 | -3.52% | 8.11% | 0.326% | -5.24% | -2.25% | 2.23% | 21% | -5.79% | 5.41% | 15.4% | -1.17% |
| Cc1cc(S(=O)(=O)N2CCC(S(C)(=O)=O)CC2)ccc1F | -4.08% | 5.2% | 6.02% | 4.37% | -0.493% | 8.39% | -2.96% | 14.6% | 4.23% | 11.5% | -5.25% |
| CCn1ccnc1CN1CCCN(C(=O)Cn2nc(C)cc2C)CC1 | -2.55% | 0% | 9.91% | -9.39% | 1.08% | -0.21% | 3.31% | -12.9% | -1.91% | 0% | -14.3% |
| Cc1cc(-c2cnc(NC3CCCC3)nc2-c2ccoc2C)on1 | -2.76% | 14.9% | 65.2% | 4.01% | 0.395% | -0.696% | 5.77% | 14.7% | 6.45% | 3.9% | -16% |
| Cn1c(CNc2c(F)cccc2-n2cccn2)cc(=O)n(C)c1=O | -1.07% | 6.94% | -4.86% | 3.69% | 1.46% | 20.8% | 6.14% | 5.47% | 5.26% | 10.3% | -0.228% |
| COc1cc2nc(C)n(CC(=O)NCCCN(C)C)c(=O)c2cc1OC | -0.823% | 20% | -6.34% | -3.21% | 4.13% | -2.99% | 17.4% | 12.2% | 6.35% | 15.4% | -9.62% |
| Cc1cnc(CN(C)C2CCN(CC(=O)Nc3nncs3)C2)o1 (configuration not stated) | -0.539% | 22.8% | -11% | -8.69% | -2.74% | 1.14% | 5% | 5.59% | 12.3% | 21.5% | -9.12% |
| Cc1cccc(NC2CCN(C(=O)Nc3cc(F)cc(F)c3)CC2)n1 | -9.91% | 7.59% | -1.53% | 14.7% | 12.4% | -4.18% | 4.34% | 27.7% | -0.493% | 13.9% | -7.84% |
| CCc1c(C(=O)NCC2CCS(=O)(=O)C2)cnn1-c1ccc(C)cc1 (configuration not stated) | -3.51% | 17.7% | -2.2% | -1.25% | 2.74% | 4.94% | 2.54% | 5.86% | 5.42% | 21.5% | -6.44% |
| CN(C)CCO[C@@H]1CC[C@H]2[C@H]1OCCN2C(=O)CCc1ccccc1 | -1.21% | 2.67% | -7.4% | -1.11% | -2.7% | -57.5% | 0.171% | -1.39% | 0% | 2.5% | -6.72% |
| CCN(CC)CCNC(=O)c1ccn(COc2cc(C)cc(C)c2)n1 | -1.61% | 9.33% | 0.388% | 2.31% | -0.197% | -8.28% | 21.4% | 0.95% | 6.35% | 15.4% | -9.92% |
| O=C(NCCNc1ccc(C(F)(F)F)cn1)c1ccc(Br)cc1F | -3.12% | 10.4% | 7.24% | -16.8% | -5.39% | -2.74% | 11.9% | 6.29% | 3.81% | 14.1% | -26.3% |
